Among the data in PubChem BioAssay (NCI) are growth values, retold here.

The panel holds about 83,000 compounds, 20% with a hit somewhere; the sample as a whole holds those more often.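 Plates (96-well) were seeded with cells, treated with compound at one concentration, and incubated for 48 hours before percent growth was determined.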 Calls of active or inactive are those of the source. Rule for the calls: active = growth percent below 10; inactive = the rest.

This experiment has as its system HL-60(TB) leukemia. Put plainly: NCI-60 one-dose screen, 48 h (100 = growth as untreated, 0 = no growth, -100 = all killed). As to conditions: 10 µM unless noted.
On to `CCC(=O)Oc1ccc(/C=N/NC(N)=S)nc1`, for which the growth is 19.9% (inactive).
Under `CCN(CC)P(=O)(N(CC)CC)N(CCCSC/C=C(\C)CC/C=C(\C)CCC=C(C)C)CCCN1CCN(C)CC1` stands 83.3% (inactive).
As to `C#CCOc1cccc(-c2ncnc3cc(NC(=O)CCl)ccc23)c1`, the growth is -29.7% (active).
In the case of `COc1ccc(C(=O)C(CN(C)C)c2ccc(OC)cc2)cc1` (centres undefined), the growth was 36% (inactive).
As for `CCCCCC(=O)N(CCCC)CCCC`, the growth was 109% (inactive).
Under `COc1ccc(-c2nnc(N3CCN(C(=O)CN4CCN(c5ccc(Cl)cc5)CC4)CC3)nc2-c2ccc(OC)cc2)cc1` stands -37.4% (active); under `COc1ccc(C(=O)Cn2c(C(=O)c3ccc(Cl)cc3)nc3ccccc32)cc1`, 42.2% (inactive).
Take `O=C(Cc1nc2ccc([N+](=O)[O-])cc2nc1CC(=O)c1cccnc1)c1cccnc1`: the growth is 67.5% (inactive).
Regarding `O=C(Nc1cccc(C(F)(F)F)c1)Nc1ccc(OCc2nnc(-c3ccccc3)o2)c(F)c1`, the growth was -4.69% (active).
Take `O=[N+]([O-])c1ccc(-c2ncc(-c3ccc(Br)cc3)o2)cc1`: the growth was 76.6% (inactive).
For `C#CC(OC(=O)N(C)C)(c1ccccc1)c1ccc(F)cc1` (centres undefined), the growth was 127% (inactive).
For `C[C@H](Oc1cc(-c2cnn(C3CCNCC3)c2)cnc1N)c1c(Cl)ccc(F)c1Cl`, the growth is 58.3% (inactive).
For `CC(=O)Nc1ccc2c(c1)C(=O)c1cccc(C(=O)O)c1-2`, the growth is 97.2% (inactive).
On to `Cn1cc(-c2csc(-c3cn(C)c4ncccc34)n2)c2ccccc21`, for which the growth was -3.85% (active).
The figure for `CN1CCN(CCCOc2ccc3ncnc(Nc4ccc(Oc5cccc(C(F)(F)F)c5)c(Cl)c4)c3c2)CC1` is -45.9% (active); for `COc1ccc(/C(=C\c2cc(OC)c(OC)c(OC)c2)C(=O)N2CCNCC2)cc1` it is 98% (inactive); for `CCC1C(=O)COC1=O` (centres undefined) it is 96.9% (inactive).
The figure for `CN(C)c1ccc(Nc2c3ccccc3nc3cc(NC(=O)CCN4CCCC4)ccc23)cc1` is -57.9% (active); for `COc1ccc(C2Nc3nc(OC)n(C)c(=O)c3N=C3c4ccccc4C(=O)C32)cc1` (centres undefined) it is 67.1% (inactive).
For `CC1(C)Oc2cc3oc(=O)ccc3cc2C[C@@H]1OCCOS(=O)(=O)c1ccc(C#N)cc1`, the growth is 100% (inactive).
Under `O=c1ccccc(-c2ccc(Br)cc2)c1O` stands -35.9% (active); under `CC(C)c1[nH]nc2c(NCc3ccc(-c4ccccn4)cc3)nc(SCCN(C)C)nc12`, -16.4% (active); under `COc1cccc(/C=C/C(=O)c2cccc(Nc3nc(Nc4ccccc4)nc(Nc4ccccc4)n3)c2)c1`, 94.2% (inactive).
As to `CCN1CCN(c2cc(-c3cn[nH]c3-c3cc(C)cc(OC)c3)nc(-c3cccnc3)n2)CC1`, the growth is 64.9% (inactive).
For `C#C[C@]1(O)CC[C@H]2[C@@H]3CC=C4c5sc(Nc6cc(F)ccc6F)nc5CC[C@]4(C)[C@H]3CC[C@@]21C`, the growth was -1.19% (active).
The figure for `O=C(NCCCl)Nc1nccnc1OCc1ccc(F)cc1` is -18.9% (active); for `COc1ccc(CCN(CC(=O)N(CC(N)=O)C2CCC[C@@H]2OCc2ccccc2)C(=O)CN(C(=O)CN(CCc2ccc(Cl)cc2)C(=O)CN(C(=O)CN(C)Cc2ccccc2F)[C@H](C)C2CCCCC2)[C@H](C)C2CCCCC2)cc1OC` (some centres undefined) it is -24.4% (active).
The figure for `C[C@H]1[C@H](OC(=O)CCC(=O)O)O[C@@H]2O[C@]3(C)CC[C@H]4[C@H](C)CC[C@@H]1[C@@]24OO3` is -30.5% (active).
For `COc1ccc2[nH]cc(-c3noc(C(=O)c4cn(C)c5ccc(F)cc45)n3)c2c1`, the growth is 81.7% (inactive).
For the molecule `C[C@@H]1CN(c2nc3c(cc2F)c(=O)c(C(=O)O)cn3C(C)(C)C)C[C@H](C)N1`, the growth was 97% (inactive).
As to `COc1ccc(C2CC(c3cnccn3)=NN2)cc1OC` (centres undefined), the growth was 46.5% (inactive).
Consider `Cn1ccnc1C(=O)/C=C/c1ccc(C(=O)Nc2ccccc2O)cc1`, for which the growth is 0.702% (active).
The figure for `c1ccc([P+](CCC[P+](c2ccccc2)(c2ccccc2)c2ccccc2)(c2ccccc2)c2ccccc2)cc1` is 30.5% (inactive); for `CCN(CC)c1ccc2cc(NC(=O)OCCNC(=O)CCNC(=O)[C@H](CC(C)C)NC(=O)C(C)(C)NC(=O)C(C)(C)NC(=O)[C@H](CC(C)C)NC(=O)CCNC(=O)C(C)(C)NC(=O)[C@H](CC(C)C)NC(=O)CCNC(=O)[C@@](C)(CC)NC(=O)[C@H](C)NC(=O)CCNC(=O)C(C)(C)NC(=O)[C@H](C)NC(=O)[C@@H]3CCCN3C(=O)[C@@](C)(CC)NC(=O)[C@H](Cc3ccccc3)NC(=O)C3CCCN3C(=O)C(C)(C)NC(=O)C3CCCN3C(=O)C(C)(C)NC(C)=O)c(=O)oc2c1` (some centres undefined) it is -67.7% (active).
As for `COc1cc(Cl)cc(-c2nn(-c3cccc(NC(=O)c4ccc(Cl)c(Cl)c4)c3)cc2-c2ccncc2)c1`, the growth is 94.1% (inactive).
For `Cc1nn(-c2ccccc2)c2nc(N)c(C3=NCCO3)nc12`, the growth was 102% (inactive).
The figure for `CN(C)C(=S)N(C)C` is 86.6% (inactive); for `N#C/C(=N\Nc1ccccc1)C(=O)Nc1cc(-c2ccccc2)nn1-c1ccccc1` it is 35.4% (inactive); for `O=C(Nc1cccc(-n2cc(-c3ccncc3)c(-c3ccc(O)c(Cl)c3)n2)c1)c1ccc(N2CCOCC2)c(C(F)(F)F)c1` it is -10.6% (active).
